# Tested on: Plasmodium falciparum
# Experiment: GSK_TCMDC: Inhibition of Plasmodium falciparum 3D7 in whole red blood cells, using parasite LDH activity as an index of growth. Test compounds present at 2uM
# Assay type: functional
row,SMILES,Inhibition [%]
1,Nc1cc(/C=C/c2ccc([N+](=O)[O-])o2)nc2ccccc12,93
2,Oc1cccc(-c2nc(-c3cccc(I)c3)c(-c3ccc(-c4nc(-c5cccc(O)c5)[nH]c4-c4cccc(I)c4)cc3)[nH]2)c1,96
3,Cc1ccc(NC(=O)Nc2ccccc2)cc1-c1ccc(C(=O)Nc2ccncc2)cc1,99
4,O=C(Nc1cccc(-c2nn3ccccc3c2-c2ccnc(Nc3ccccc3)n2)c1)c1c(F)cccc1F,98
5,CCCC(=O)c1cnc2c(Oc3cc(Cl)ncn3)cccc2c1Nc1ccccc1C,99
6,O=C(c1ccc([N+](=O)[O-])o1)N1CCN(c2ccccc2)CC1,94
7,Fc1cccc(COc2ccc(-n3ccc4c(NCCCn5ccnc5)ncnc43)cc2Cl)n1,87
8,Br.COc1ccc(OCCCON2C(=N)N=C(N)NC2(C)C)cc1,97
9,COc1ccc(N2CCN(CCCCNC(=O)c3ccc(NC(=O)c4ccc(Cl)cc4)cc3)CC2)c(OC)c1.Cl,97
10,O=C(N[C@@H](Cc1ccccc1)C(=O)NC1CCCCC1)c1ccc(O)c(-c2ccc(Cl)c(Cl)c2)c1,98
11,COc1ccc(CNCc2ccc(-c3cccc(-c4nc5cc(F)ccc5[nH]4)c3)cc2)cc1.O=C(O)C(F)(F)F,100
12,O=C(Nc1cc(Cl)ccc1O)c1cc(-c2ccccc2O)no1,95
13,Cc1ccccc1OCC(O)CNC1CCC(NCC(O)COc2ccccc2C)CC1 (centres undefined),98
14,CCCN(Cc1nnc(-c2ccco2)o1)C(=O)C1CCN(c2ncc(C(F)(F)F)cc2Cl)CC1,98
